Assay results published in PubChem BioAssay (EPA / NIEHS).
Values joined by “and” are separate entries in the source; they are usually repeats but may differ in a detail not shown here. Identical values can stand only once. Inconclusive results are not listed. Some compounds were tested as several samples or in several runs, with calls that do not always agree. Active and inactive are the calls of the source. How the source made its calls, unless noted: active means hit-call score of the fitted dose curve at least 0.9, where 1 is the maximum; inconclusive means response in the unintended direction; inactive means score below 0.9.

Legend:
[1] = target: Bile acid receptor (Homo sapiens) (UniProt Q96RI1); experiment: OT_FXR_FXRSRC1_0480: Odyssey Thera (OT) 8-hour HEK293T Protein-Complementation Assay for Farnesoid X receptor/SRC-1 Co-activator (AID 2283383)
Outline: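 HEK293T cells expressing FXR and SRC-1 fused to reporter fragments were dosed with compound for 8 h; fluorescence from the reconstituted reporter marked co-activator recruitment. Gain of signal was fitted against the DMSO baseline.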

[2] = target: Bile acid receptor (Homo sapiens) (UniProt Q96RI1); experiment: OT_FXR_FXRSRC1_1440: Odyssey Thera (OT) 24-hour HEK293T Protein-Complementation Assay for Farnesoid X receptor/SRC-1 Co-activator (AID 2283384)
Outline: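 HEK293T cells were dosed with compound and read 24 h later by fluorescence intensity from protein-fragment complementation reporting FXR/SRC-1 co-activator interaction. Gain of signal was fitted relative to DMSO negative control as baseline.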

[3] = target: Retinoic acid receptor RXR-alpha (Homo sapiens) (UniProt P19793); experiment: OT_NURR1_NURR1RXRa_0480: Odyssey Thera (OT) 8-hour HEK293T Protein Complementation Assay for Nurr1/retinoid X receptor (RXR) (AID 2283385)
Outline: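 HEK293T cells expressing Nurr1 and RXRα fused to reporter fragments were dosed with compound for 8 hours. Complex formation was read as fluorescence intensity and analysed as gain of signal against DMSO as baseline.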

[4] = target: Retinoic acid receptor RXR-alpha (Homo sapiens) (UniProt P19793); experiment: OT_NURR1_NURR1RXRa_1440: Odyssey Thera (OT) 24-hour HEK293T Protein Complementation Assay for Nurr1/retinoid X receptor (RXR) (AID 2283386)
Outline: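 HEK293T cells were dosed with compound and read 24 h later by fluorescence intensity in a protein-fragment complementation format, where Nurr1–RXRα interaction reconstitutes a split reporter. Activity was fitted as gain of signal relative to DMSO baseline.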

[5] = target: Peroxisome proliferator-activated receptor gamma (Homo sapiens) (UniProt P37231); experiment: OT_PPARg_PPARgSRC1_0480: Odyssey Thera (OT) 8-hour Protein-Complementation Assay for Peroxisome Proliferator-activated Receptor Gamma / SRC-1 Co-activator (AID 2283387);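 further: nuclear to cytoplasmic split Venus YFP fluorescence ratio reporting PPARg SRC-1 interaction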
Outline: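 Read-out: 488 nm N/C fluorescence ratio from complemented Venus YFP fragments, ≥350 cells per image, gain-of-signal fitted against DMSO baseline. Fusions of PPARg/SRC-1 with IFP1/IFP2 expressed transiently in HEK293T; compounds applied 8 h.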

[6] = target: Peroxisome proliferator-activated receptor gamma (Homo sapiens) (UniProt P37231); experiment: OT_PPARg_PPARgSRC1_1440: Odyssey Thera (OT) 24-hour Protein-Complementation Assay for Peroxisome Proliferator-activated Receptor Gamma/ SRC-1 Co-activator (AID 2283388);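 further: nuclear to cytoplasmic ratio of reconstituted Venus YFP fluorescence in fixed imaged cells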
Outline: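 Readout: nuclear-to-cytoplasmic 488 nm fluorescence ratio, ≥350 cells per image, 8 images per well, after 24 h compound exposure of HEK293T expressing PPARg/SRC-1 split-YFP fusions. Activity fitted in positive direction against DMSO.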

[7] = CEETOX_H295R_11DCORT: CeeTox H295R High-throughput Steroidogenesis Assay for 11-Deoxycortisol (11DCORT) (AID 2283432; active means hit-call score of the fitted dose curve at least 0.9, where 1 is the maximum; inactive means score below 0.9;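 on AC50: 11-deoxycortisol secreted into the medium measured by LC-MS/MS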); conditions: actives raise or lower the signal
Outline: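 H295R cells; 10 uM forskolin prestim 48 h; compound in 0.1% DMSO 48 h; media extracted with MTBE; 11-deoxycortisol by LC-MS/MS, 7-point standard curve; gain/loss vs DMSO baseline; viability by MTT in same wells.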

[8] = CEETOX_H295R_OHPREG: CeeTox H295R High-throughput Steroidogenesis Assay for OH-Pregnenolone (OHPREG) (AID 2283434; active means hit-call score of the fitted dose curve at least 0.9, where 1 is the maximum; inactive means score below 0.9); conditions: actives raise or lower the signal
Outline: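 Hormone levels in spent medium were measured by tandem mass spectrometry following liquid-liquid extraction. Cells (H295R) had been forskolin-stimulated (10 uM, 48 h) before a 48 h chemical exposure at 0.1% DMSO, with activity fitted in both directions against DMSO.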

[9] = CEETOX_H295R_OHPROG: CeeTox H295R High-throughput Steroidogenesis Assay for OH-Progesterone (OHPROG) (AID 2283435; active means hit-call score of the fitted dose curve at least 0.9, where 1 is the maximum; inactive means score below 0.9); conditions: actives raise or lower the signal
Outline: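 H295R human adrenal cells were prestimulated 48 h with 10 uM forskolin, then exposed 48 h to test chemical (0.1% DMSO final). 17alpha-hydroxyprogesterone in medium was measured by HPLC-MS/MS after MTBE extraction; bidirectional fitting vs DMSO.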

[10] = CEETOX_H295R_CORTIC: CeeTox H295R High-throughput Steroidogenesis Assay for Corticosterone (CORTIC) (AID 2283437; active means hit-call score of the fitted dose curve at least 0.9, where 1 is the maximum; inactive means score below 0.9;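 further: corticosterone secreted into medium quantified by mass spectrometry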); conditions: actives raise or lower the signal
Outline: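 Corticosterone secreted into medium is measured by reverse-phase HPLC with tandem MS following liquid-liquid extraction. Cells are forskolin-stimulated (10 uM, 48 h) before 48 h test exposure; activity fitted in both directions against DMSO.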

[11] = CEETOX_H295R_CORTISOL: CeeTox H295R High-throughput Steroidogenesis Assay for Cortisol (AID 2283438; active means hit-call score of the fitted dose curve at least 0.9, where 1 is the maximum; inactive means score below 0.9;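 further: cortisol secreted into medium quantified by LC-MS/MS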); conditions: actives raise or lower the signal
Outline: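 H295R human adrenal cells were prestimulated 48 h with 10 uM forskolin, then exposed 48 h to test chemical (0.1% DMSO final). Medium cortisol was quantified by HPLC-MS/MS after MTBE extraction; bidirectional fitting relative to DMSO baseline.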

[12] = CEETOX_H295R_DOC: CeeTox H295R High-throughput Steroidogenesis Assay for DOC (AID 2283439; active means hit-call score of the fitted dose curve at least 0.9, where 1 is the maximum; inactive means score below 0.9); conditions: actives raise or lower the signal
Outline: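 H295R adrenal cells prestimulated 48 h with 10 uM forskolin, then exposed 48 h to test chemical (0.1% DMSO final). Medium 11-deoxycorticosterone extracted with MTBE, quantified by HPLC-MS/MS; bidirectional fit versus DMSO baseline; MTT viability in same wells.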

[13] = CEETOX_H295R_ESTRADIOL: CeeTox H295R High-throughput Steroidogenesis Assay for Estradiol (AID 2283440; active means hit-call score of the fitted dose curve at least 0.9, where 1 is the maximum; inactive means score below 0.9;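 further: estradiol secreted into medium quantified by LC-MS/MS after dansyl derivatisation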); conditions: actives raise or lower the signal
Outline: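 H295R, 48 h forskolin (10 uM) prestim → 48 h compound, 0.1% DMSO final. Estradiol in medium: MTBE extraction, dansyl chloride derivatization, LC-MS/MS. Fit bidirectional vs DMSO baseline; MTT viability in same wells.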

[14] = CEETOX_H295R_ESTRONE: CeeTox H295R High-throughput Steroidogenesis Assay for Estrone (AID 2283441; active means hit-call score of the fitted dose curve at least 0.9, where 1 is the maximum; inactive means score below 0.9;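 further: estrone secreted into medium measured by LC-MS/MS after dansyl derivatization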); conditions: actives raise or lower the signal
Outline: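 H295R cells; 48 h forskolin (10 uM) prestimulation; 48 h compound exposure, 0.1% DMSO final. Medium estrone: MTBE extraction, dansyl derivatization, HPLC-MS/MS. Bidirectional fit vs DMSO.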

[15] = CEETOX_H295R_PROG: CeeTox H295R High-throughput Steroidogenesis Assay for Progesterone (PROG) (AID 2283442; active means hit-call score of the fitted dose curve at least 0.9, where 1 is the maximum; inactive means score below 0.9;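 on AC50: human H295R adrenal cells primed with 10 µM forskolin before dosing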); conditions: actives raise or lower the signal
Outline: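 Progesterone read-out: HPLC-MS/MS on MTBE extracts of conditioned medium after 48 h chemical exposure of forskolin-primed (10 uM, 48 h) H295R cells. Gain or loss of signal was fitted relative to DMSO baseline.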

[16] = read-out: Tumor necrosis factor receptor superfamily member 6 (Homo sapiens) (UniProt P25445); experiment: LTEA_HepaRG_FAS: Life Technologies and Expression Analysis (LTEA) Assay for Fas cell surface death receptor (FAS) using HepaRG (AID 2283447; active means hit-call score of the fitted dose curve at least 0.9, where 1 is the maximum; inactive means score below 0.9); conditions: mRNA level, 48 h; actives raise or lower the signal
Outline: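 FAS transcript level was measured by TaqMan qRT-PCR against three housekeeping genes after 48 h chemical exposure. Cells were HepaRG, 0.5% DMSO vehicle, with a top concentration of 100 uM and half-log dilutions over eight points, in duplicate.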

[17] = read-out: Fatty acid synthase (Homo sapiens) (UniProt P49327); experiment: LTEA_HepaRG_FASN: Life Technologies and Expression Analysis (LTEA) Assay for Fatty Acid Synthase (FASN) using HepaRG (AID 2283448; active means hit-call score of the fitted dose curve at least 0.9, where 1 is the maximum; inactive means score below 0.9); conditions: mRNA level, 48 h; actives raise or lower the signal
Outline: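 Differentiated human HepaRG cells were exposed for 48 h in serum-free induction medium to eight half-log concentrations up to 100 uM in 0.5% DMSO, in duplicate. FASN mRNA was quantified by TaqMan qRT-PCR, normalized to ACTB/GAPDH/POLR2A, and fitted bidirectionally against DMSO.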

[18] = read-out: Cyclin D2 (CCND2), CCND2 (gene 894); experiment: LTEA_HepaRG_CCND2: Life Technologies and Expression Analysis (LTEA) Assay for Cyclin D2 (CCND2) using HepaRG (AID 2283449; active means hit-call score of the fitted dose curve at least 0.9, where 1 is the maximum; inactive means score below 0.9); conditions: mRNA level, 48 h; actives raise or lower the signal
Outline: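 Read-out is CCND2 mRNA level measured by qRT-PCR in human HepaRG liver cells and normalised to three housekeeping genes. Chemicals were applied for 48 h at up to 100 uM, with gain or loss fitted relative to 0.5% DMSO.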

[19] = read-out: Cyclin Dependent Kinase Inhibitor 1A (CDKN1A), CDKN1A (gene 1026); experiment: LTEA_HepaRG_CDKN1A: Life Technologies and Expression Analysis (LTEA) Assay for Cyclin Dependent Kinase Inhibitor 1A (CDKN1A) using HepaRG (AID 2283450; active means hit-call score of the fitted dose curve at least 0.9, where 1 is the maximum; inactive means score below 0.9); conditions: mRNA level, 48 h; actives raise or lower the signal
Outline: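 HepaRG, 48 h dosing, 8-pt half-log series from 100 uM top, 0.5% DMSO vehicle, duplicates. Readout: TaqMan qRT-PCR of CDKN1A transcript, housekeeping-normalized (ACTB, GAPDH, POLR2A). Up/down curve fit relative to DMSO.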

[20] = CEETOX_H295R_ANDR: CeeTox H295R High-throughput Steroidogenesis Assay for Androstenedione (ANDR) (AID 2283436; active means hit-call score of the fitted dose curve at least 0.9, where 1 is the maximum; inactive means score below 0.9); conditions: actives raise or lower the signal
Outline: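 Read-out is androstenedione secreted into medium, measured by tandem mass spectrometry after liquid-liquid extraction. Cells were H295R, dosed for 48 h per modified OECD 456; activity fitted in both directions relative to DMSO.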

Measured: AC50

Sequence of Retinoic acid receptor RXR-alpha (Homo sapiens) (P19793 whole entry, looked up, the tested form may be a part): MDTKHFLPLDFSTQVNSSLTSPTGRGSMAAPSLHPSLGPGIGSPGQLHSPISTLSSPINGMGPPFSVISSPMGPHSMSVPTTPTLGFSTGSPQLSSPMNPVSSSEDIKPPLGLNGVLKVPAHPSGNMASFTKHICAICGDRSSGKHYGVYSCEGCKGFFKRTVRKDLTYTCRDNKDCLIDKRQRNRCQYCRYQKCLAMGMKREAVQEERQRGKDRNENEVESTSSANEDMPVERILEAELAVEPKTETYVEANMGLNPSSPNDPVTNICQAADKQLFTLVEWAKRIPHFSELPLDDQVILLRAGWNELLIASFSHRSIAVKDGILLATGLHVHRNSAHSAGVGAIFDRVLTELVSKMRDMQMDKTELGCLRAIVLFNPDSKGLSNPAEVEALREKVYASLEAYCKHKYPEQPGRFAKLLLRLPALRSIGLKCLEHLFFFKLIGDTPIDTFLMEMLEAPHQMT
Sequence of Bile acid receptor (Homo sapiens) (Q96RI1 whole entry, looked up, the tested form may be a part): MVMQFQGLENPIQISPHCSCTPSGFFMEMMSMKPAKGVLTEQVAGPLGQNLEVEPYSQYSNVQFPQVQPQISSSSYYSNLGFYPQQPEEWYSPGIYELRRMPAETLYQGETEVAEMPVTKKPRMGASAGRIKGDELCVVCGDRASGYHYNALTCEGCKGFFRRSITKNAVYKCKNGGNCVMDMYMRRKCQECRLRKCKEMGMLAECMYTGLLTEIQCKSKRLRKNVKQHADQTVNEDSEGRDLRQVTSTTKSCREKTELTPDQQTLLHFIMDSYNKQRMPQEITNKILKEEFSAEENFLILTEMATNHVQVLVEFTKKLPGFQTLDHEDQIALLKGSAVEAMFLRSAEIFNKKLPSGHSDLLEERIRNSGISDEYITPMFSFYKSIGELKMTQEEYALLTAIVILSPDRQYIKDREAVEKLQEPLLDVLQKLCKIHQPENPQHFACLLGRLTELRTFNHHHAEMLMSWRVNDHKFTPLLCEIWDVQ
Sequence of Peroxisome proliferator-activated receptor gamma (Homo sapiens) (P37231 whole entry, looked up, the tested form may be a part): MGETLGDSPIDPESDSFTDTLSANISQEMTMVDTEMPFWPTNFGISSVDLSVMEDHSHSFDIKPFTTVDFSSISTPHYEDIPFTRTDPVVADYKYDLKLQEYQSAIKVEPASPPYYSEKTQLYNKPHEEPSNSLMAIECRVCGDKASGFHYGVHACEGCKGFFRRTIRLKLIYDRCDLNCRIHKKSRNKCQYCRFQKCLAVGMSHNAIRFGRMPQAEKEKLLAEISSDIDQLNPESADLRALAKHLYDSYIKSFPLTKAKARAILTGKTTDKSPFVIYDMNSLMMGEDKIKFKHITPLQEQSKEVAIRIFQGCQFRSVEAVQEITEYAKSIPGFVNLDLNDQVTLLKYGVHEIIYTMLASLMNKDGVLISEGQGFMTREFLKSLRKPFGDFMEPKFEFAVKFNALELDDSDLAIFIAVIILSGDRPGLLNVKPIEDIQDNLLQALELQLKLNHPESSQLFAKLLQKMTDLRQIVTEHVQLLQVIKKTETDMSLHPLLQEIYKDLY
Sequence of Fatty acid synthase (Homo sapiens) (P49327 whole entry, looked up): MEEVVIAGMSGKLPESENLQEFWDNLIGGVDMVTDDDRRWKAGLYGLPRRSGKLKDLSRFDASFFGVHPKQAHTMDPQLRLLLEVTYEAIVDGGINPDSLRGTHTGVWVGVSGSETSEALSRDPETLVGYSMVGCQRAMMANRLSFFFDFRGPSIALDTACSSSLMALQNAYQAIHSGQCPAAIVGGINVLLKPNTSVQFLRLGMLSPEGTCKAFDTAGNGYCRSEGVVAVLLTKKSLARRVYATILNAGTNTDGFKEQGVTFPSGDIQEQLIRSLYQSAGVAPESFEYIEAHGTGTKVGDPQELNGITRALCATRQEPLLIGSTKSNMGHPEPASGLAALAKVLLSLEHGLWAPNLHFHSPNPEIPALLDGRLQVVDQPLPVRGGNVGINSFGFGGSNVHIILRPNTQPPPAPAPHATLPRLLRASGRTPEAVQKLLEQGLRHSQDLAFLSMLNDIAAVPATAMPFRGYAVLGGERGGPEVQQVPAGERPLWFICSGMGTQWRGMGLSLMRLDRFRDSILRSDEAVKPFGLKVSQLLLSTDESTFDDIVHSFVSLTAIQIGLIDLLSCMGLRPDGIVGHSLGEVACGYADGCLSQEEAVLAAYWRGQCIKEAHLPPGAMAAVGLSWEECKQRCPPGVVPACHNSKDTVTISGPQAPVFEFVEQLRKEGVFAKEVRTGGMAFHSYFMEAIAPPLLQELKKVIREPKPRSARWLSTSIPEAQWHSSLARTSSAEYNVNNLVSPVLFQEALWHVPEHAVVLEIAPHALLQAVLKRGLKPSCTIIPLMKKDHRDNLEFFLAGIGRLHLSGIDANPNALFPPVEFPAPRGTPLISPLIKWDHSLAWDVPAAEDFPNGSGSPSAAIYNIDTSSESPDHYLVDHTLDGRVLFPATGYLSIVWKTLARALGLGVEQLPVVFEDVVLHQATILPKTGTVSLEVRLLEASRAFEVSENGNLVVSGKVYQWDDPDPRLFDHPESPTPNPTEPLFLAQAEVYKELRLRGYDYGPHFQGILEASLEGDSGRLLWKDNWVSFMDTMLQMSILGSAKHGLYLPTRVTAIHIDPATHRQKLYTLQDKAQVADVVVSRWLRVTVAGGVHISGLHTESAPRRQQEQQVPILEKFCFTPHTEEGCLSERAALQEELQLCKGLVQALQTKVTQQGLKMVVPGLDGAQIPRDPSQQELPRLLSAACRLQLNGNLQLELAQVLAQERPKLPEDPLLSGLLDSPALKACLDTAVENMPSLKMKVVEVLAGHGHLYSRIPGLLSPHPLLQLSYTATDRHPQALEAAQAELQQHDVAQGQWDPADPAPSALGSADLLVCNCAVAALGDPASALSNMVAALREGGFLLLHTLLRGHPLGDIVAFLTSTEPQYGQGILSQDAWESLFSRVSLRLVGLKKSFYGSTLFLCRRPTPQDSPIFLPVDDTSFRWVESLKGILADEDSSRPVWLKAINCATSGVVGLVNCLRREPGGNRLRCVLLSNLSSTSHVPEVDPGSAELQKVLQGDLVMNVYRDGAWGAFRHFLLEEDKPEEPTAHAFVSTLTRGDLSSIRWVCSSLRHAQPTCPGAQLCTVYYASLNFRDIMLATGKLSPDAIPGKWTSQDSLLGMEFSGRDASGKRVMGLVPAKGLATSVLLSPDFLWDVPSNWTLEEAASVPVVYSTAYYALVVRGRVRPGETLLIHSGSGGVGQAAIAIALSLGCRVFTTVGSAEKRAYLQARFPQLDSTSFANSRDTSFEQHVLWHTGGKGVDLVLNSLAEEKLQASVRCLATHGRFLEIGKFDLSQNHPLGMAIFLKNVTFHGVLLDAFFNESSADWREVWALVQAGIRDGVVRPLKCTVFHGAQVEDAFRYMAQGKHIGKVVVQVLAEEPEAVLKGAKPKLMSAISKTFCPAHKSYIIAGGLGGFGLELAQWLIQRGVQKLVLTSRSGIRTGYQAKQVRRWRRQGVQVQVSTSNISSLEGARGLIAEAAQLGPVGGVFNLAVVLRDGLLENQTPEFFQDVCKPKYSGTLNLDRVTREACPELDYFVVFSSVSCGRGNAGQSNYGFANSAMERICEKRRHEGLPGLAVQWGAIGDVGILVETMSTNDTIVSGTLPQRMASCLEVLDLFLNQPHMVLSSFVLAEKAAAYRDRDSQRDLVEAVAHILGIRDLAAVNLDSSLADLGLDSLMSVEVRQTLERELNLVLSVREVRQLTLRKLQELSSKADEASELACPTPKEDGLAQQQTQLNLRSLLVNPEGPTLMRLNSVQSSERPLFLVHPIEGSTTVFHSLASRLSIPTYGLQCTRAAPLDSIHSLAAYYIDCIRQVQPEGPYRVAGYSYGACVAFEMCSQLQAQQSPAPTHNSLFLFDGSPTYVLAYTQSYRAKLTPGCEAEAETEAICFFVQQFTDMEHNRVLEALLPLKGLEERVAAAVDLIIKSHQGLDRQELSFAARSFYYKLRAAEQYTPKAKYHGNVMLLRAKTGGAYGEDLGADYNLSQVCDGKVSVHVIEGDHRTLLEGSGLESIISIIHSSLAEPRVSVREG

C=CC1(C)OC(=O)N(c2cc(Cl)cc(Cl)c2)C1=O (stereo not given)
active: [2] 34.2 µM | [7] 25.6 µM | [9] 22.6 µM | [12] 11.3 µM | [15] 17.5 µM
inactive: [1] | [2] | [3] | [4] | [5] | [6] | [8] | [10] | [11] | [13] | [14] | [16] | [17] | [18] | [19]

CS/C(C)=N/OC(=O)N(C)SN(C)C(=O)O/N=C(\C)SC
inactive: [2] | [5] | [6] | [16] | [17] | [18] | [19]

N#CC(CCc1ccc(Cl)cc1)(Cn1cncn1)c1ccccc1 (stereo not given)
active: [9] 0.36 µM | [11] 0.386 µM | [15] 0.627 µM | [16] 76.1 µM | [17] 91.1 µM | [19] 60.9 µM
not listed: [1] | [2] | [3] | [4]
inactive: all other assays above

CO/C=C(/C(=O)OC)c1ccccc1Oc1cc(Oc2ccccc2C#N)ncn1
active: [16] 78.4 µM and 82.9 µM and 81.6 µM | [17] 90.5 µM and 91.3 µM and 91 µM | [19] 79.5 µM and 78.9 µM
inactive: [3] | [5] | [6] | [18]

COc1nc(NC(C)C)nc(NC(C)C)n1
active: [13] 6.99 µM | [14] 3.8 µM
not listed: [2] | [3] | [20]
inactive: all other assays above

CCCCOC(=O)c1ccccc1C(=O)OCCCC
inactive: [3] | [4] | [5] | [6] | [16] | [17] | [18] | [19]
